Several values for one entry are separate records, joined by “and”; a condition that tells them apart may be missing. Equal entries are not always repeated. Results filed as inconclusive are left out. A number with no mark means an inactive call. Activity calls are given as the source filed them. Calls come from the whole dose curve; as a rule, active = well fitted inhibition curve with a large enough effect; inconclusive = small, poorly fitted or top-dose-only effect; inactive = flat fitted curve, though single readings scatter.
% is set by controls: 0 for no effect and ±100 for the full control effect; potency is the fitted concentration of half-maximal effect.

The test concerns KB-3-1. The test is described as follows: Cytotoxic Profiling of Annotated Libraries Using Quantitative High-Throughput Screening (AID 1296008). Note: nearly all actives have a fitted effect of over 60% in size. Conditions: Five cell lines viability, CellTiter-Glo ATP luminescence, 48-72 h; max response: stronger effect = lower value. The essentials: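 Cytotoxicity was measured as CellTiter-Glo ATP luminescence, read after 10 min at room temperature. Compound treatment of the cells lasted 48 or 72 hr at 37 degrees Celsius in a qHTS format.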
A general note: Cellular ATP, detected with luciferase, serves as a proxy for viable cell number.
`O=CCCCC=O`: the max response is -2.08%.

As for `Cc1c(C)c2c(c(C)c1O)CC[C@@](C)(CCC[C@H](C)CCC[C@H](C)CCCC(C)C)O2`, the max response is 4.35% and -16.8%.

Turning to `CCCCCCCCCCCC[n+]1ccc2ccccc2c1`, the Potency was 14.6 µM (active).

In the case of `O=C(O)c1cc(O)c2c(c1)[O][Bi][O]2`, the max response is 2%.

As to `CCOc1ccc2c(c1)C(C)=CC(C)(C)N2`, the max response is -2.71%.

`CC1=CCC(C(C)(C)O)CC1` (stereo unspecified): the max response is 6.57%.

On to `IC(I)I`, for which the max response is 9.13%.

With `CCCCC(=O)O[C@]1(C(=O)CO)[C@H](C)C[C@H]2[C@@H]3CCC4=CC(=O)C=C[C@]4(C)[C@@]3(F)[C@@H](O)C[C@@]21C`, the max response is 32.2%.

Consider `CCCCC(C)(O)C/C=C/[C@H]1[C@H](O)CC(=O)[C@@H]1CCCCCCC(=O)OC` (stereo partly specified), for which the max response was 3.19%.

Regarding `CCCCCCCCCCCCCC[n+]1ccc(C)cc1`, the Potency is 18.4 µM (active).

In the case of `CC(C(=O)O)c1ccc(N2Cc3ccccc3C2=O)cc1` (stereo unspecified), the max response was -24.5%.

`O=C1C(=O)c2ncccc2-c2cccnc21`: the Potency is 4.61 µM (active).

In the case of `CN(C)CCCN1c2ccccc2C(C)(C)c2ccccc21`, the max response was -18.4%.

For `O=C(Nc1cccc(C(F)(F)F)c1)c1cc(Br)cc(Br)c1O`, the Potency is 16.4 µM (active).

Consider `CC1=C(/C=C/C(C)=C/C=C/C(C)=C/C=C/C=C(C)/C=C/C=C(C)/C=C/C2=C(C)CCCC2(C)C)C(C)(C)CCC1`, for which the max response is -7.35%.

Consider `Nc1c(N=Nc2ccc(-c3ccc(N=Nc4cc(S(=O)(=O)O)c5ccccc5c4N)cc3)cc2)cc(S(=O)(=O)O)c2ccccc12`, for which the max response is -9%.

The record behind these values is PubChem BioAssay (NCATS).
